# Assay outcomes deposited in PubChem BioAssay by National Center for Advancing Translational Sciences (NCATS).
# This is a sample that favours compounds with a hit; in the whole collection about 3.2% have one here.
# Tau fibril ThT: blocks human tau fibril formation measured by thioflavin T. P10636. recombinant tau K18 P301L, heparin-induced fibrillization, ThT fluorescence. Potency, µM (highest dose often 57.4 µM), for inactives: top-dose activity, negative = inhibition, most hits filed as inhibitors. actives 2.1% (n = 270,000); further: nearly all actives have a fitted effect of over 55% in size
#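 Fibril formation assay: tau K18 P301L at 15 uM with trace Alexa 594 label, heparin inducer 20 uM, pH 7 sodium acetate buffer, 37 C for 6 hr; endpoint ThT signal.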
# Tau fluor counter: counter-screen for tau fibril formation inhibitors; tau K18 P301L Alexa594 fluorescence, heparin fibrillization; Potency, µM (top dose mostly 57.7 µM), for inactives: top-dose activity change, negative = decrease; actives 0.93% (n = 280,000); further: nearly all actives have a fitted effect of over 55% in size
#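 Human tau K18 P301L (15 uM unlabeled, 0.24 uM Alexa 594-labeled) in 100 mM sodium acetate pH 7 with 20 uM heparin, 6 hr at 37 C. ThT 30 uM added, 1 hr ambient; Alexa 594 FP and total fluorescence read at 555/632 nm.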
# TRb-SRC2 inh: inhibitors of human thyroid hormone receptor beta-SRC2 interaction; TRbeta-SRC2 peptide binding, fluorescence polarization; receptor liganded with 1 µM T3; Potency, µM (highest dose often 106 µM), without a hit: top-dose activity change, negative = inhibition, actives largely listed as inhibitors; actives 0.065% (n = 280,000);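 further: plate controls were bound peptide for no effect and peptide without receptor for full effect; nearly all actives have a fitted effect of over 50% in size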
# Target sequence (P10828 whole entry, looked up): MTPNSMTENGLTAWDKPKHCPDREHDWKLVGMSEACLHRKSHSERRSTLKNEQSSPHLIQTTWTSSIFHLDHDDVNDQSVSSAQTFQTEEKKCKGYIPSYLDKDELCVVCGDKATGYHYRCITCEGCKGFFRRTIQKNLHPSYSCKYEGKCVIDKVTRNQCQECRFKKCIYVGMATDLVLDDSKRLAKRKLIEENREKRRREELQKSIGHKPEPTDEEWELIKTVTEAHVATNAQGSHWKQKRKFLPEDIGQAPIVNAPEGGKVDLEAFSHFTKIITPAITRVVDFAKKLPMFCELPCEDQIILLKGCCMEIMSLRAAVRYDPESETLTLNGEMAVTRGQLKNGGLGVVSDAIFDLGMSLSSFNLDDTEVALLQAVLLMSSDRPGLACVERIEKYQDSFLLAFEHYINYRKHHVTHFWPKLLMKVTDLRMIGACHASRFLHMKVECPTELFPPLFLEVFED
#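 TRb LBD 0.6 uM + Texas Red SRC2 peptide 20 nM, 1 uM T3, Tris buffer w/ 5% DMSO; compound pinned, 5 h RT; FP read ex 555/em 632; normalized to unbound and bound controls.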
# Tau fibril FP: inhibitors of human tau fibril formation; K18 P301L tau heparin fibrillization, Alexa594 FP, 6 h; Potency, µM (highest dose often 57.7 µM), inactives show at the top dose activity, negative = inhibition, most hits filed as inhibitors; actives 0.39% (n = 280,000); further: nearly all actives have a fitted effect of over 55% in size
#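 Read-out: fluorescence polarization of Alexa 594-labeled tau (0.24 uM), 555 nm excitation, 632 nm emission. Mixtures held 15 uM unlabeled K18 P301L, compound and 20 uM heparin, pH 7 acetate buffer, incubated 6 hr at 37 C.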
# TR SRC2 fluor cs: Texas Red fluorescence interference in TRb-SRC2 counter-screen; TRb/SRC2 Texas Red total fluorescence interference; Potency, µM (top dose mostly 106 µM), inactives show at the top dose fluorescence change, negative = quenching; actives 0.29% (n = 280,000); AID 1479; active means well fitted curve in either direction with a large enough effect; inconclusive means small, poorly fitted or top-dose-only effect
#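 Human TRb ligand-binding domain at 0.6 uM with 20 nM Texas Red SRC2 peptide in Tris buffer containing 1 uM T3 and 5% DMSO, incubated with compound 5 h at ambient temperature. Total fluorescence (555/632 nm) calculated as parallel + 2 × perpendicular.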
# RGS12 GoLoco inh: inhibitors of human Gai1-RGS12 GoLoco interaction (red fluorophore) | Gai1:RGS12 GoLoco peptide FP, rhodamine, 10 min | Potency, µM (series often up to 61.6 µM), without a hit: at the top dose activity, negative = inhibition, hits mostly inhibitors | P63096 | actives 0.44% (n = 230,000); active means well fitted inhibition curve with a large enough effect, not every such curve was filed as active; inactive means no such curve, though single readings can be large or run the other way; further: nearly all actives have a fitted effect of over 30% in size
# Active calls of the source: *; ? = inconclusive; . = no result shown; [ ] = dose if it differs, or a comment. Unless noted, the call rests on the fitted dose curve; in most records, active means well fitted curve in the direction sought with a large enough effect; inconclusive means small, poorly fitted or top-dose-only effect, or another doubt; inactive means no such curve, though single readings can be large; an effect the other way counts as inactive or inconclusive. Unless noted, on the % scale 0 is the no-effect control and ±100 the full control effect; potency means the concentration at half of the fitted maximal effect.
SMILES,Tau fibril ThT,Tau fluor counter,TRb-SRC2 inh,Tau fibril FP,TR SRC2 fluor cs,RGS12 GoLoco inh
Cc1nc(-c2ccc(NC(=O)c3ccccc3)cc2)cs1,-7.6%,-10.3%,-2.1%,-13.7%[2.34 µM],-5.0%,26.2%
COc1ccc(C(=O)Nc2sc3c(c2C(N)=O)CCCC3)cc1OC,.,.,5.2%,.,-0.6%,.
C/C(=N/NC(=O)c1cc2ccccc2cc1O)C1C(=O)c2ccccc2C1=O,2.51µM*,14.1µM*[quencher],20.1%,-1.1%,39.8µM*[quencher],12.5%
CC(=O)Nc1ccc(OC(C)=O)cc1,.,.,3.8%,.,-2.6%,.
CO/N=C/c1ccc(Oc2ccc([N+](=O)[O-])cc2[N+](=O)[O-])c(OC)c1,14.9%,1.3%,-3.8%,5.0%,-10.3%,63.0%
Oc1ccc2ccccc2c1/C=N/c1nccs1,?,-7.9%,35.5µM*,-13.6%,?,-11.5%
CC(O)/C=C/c1cccc[n+]1C (stereo unspecified),?,-7.7%,-18.6%,-6.8%,1.1%,7.94µM*
O=C(Oc1ccccc1F)c1nc(SCc2ccccc2F)ncc1Cl,22.4µM*,-24.6%,-1.0%,-8.9%,-0.3%,.
COC(=O)c1sc2nc(-c3ccco3)ccc2c1N,7.08µM*,?,-16.1%,0.5%,?,-19.7%
O=C1c2ccccc2CCC1CNCCc1ccc(O)cc1 (stereo unspecified),-16.3%,6.4%,11.9%,10.4%,-2.6%,-9.8%
CC(=O)Nc1nc(-c2ccc3c(c2)CCO3)cs1,-16.7%,-4.7%,-5.6%,1.9%,-5.6%,11.4%
O=C(O)/C=C(/C(=O)O)[C@]12CCN3CC4=CCO[C@@H]5CC(=O)N[C@@H]1C5[C@H]4C[C@H]32 (stereo partly specified),.,.,.,.,.,-0.3%[14.2 µM]
CN=c1scc(-c2ccco2)n1/N=C/c1ccc(O)c(O)c1,7.08µM*,15.8µM*[quencher],-2.9%,?,-3.9%,1.5%
O=C(O/N=C\c1ccc(N2CCOCC2)c([N+](=O)[O-])c1)c1ccc(F)cc1,5.01µM*,-20.2%,0.0%,-0.9%,-1.4%,6.1%
C=CCC(C)(O)CCc1ccccc1 (stereo unspecified),-0.2%,1.4%,9.0%,1.6%,-1.1%,4.9%
CCCCc1ccc(C2C(C#N)=C(N)SC(N)=C2C#N)s1,25.1µM*,25.1µM*[quencher],4.8%,?,-1.5%,198.9%
